In PubChem BioAssay:
“And” between values parts separate entries of the source, which are not always exact repeats. Equal values may be shown once. The source made the active and inactive calls.

Legend:
[1] = binders of probe aFSTL3 on microarray, primary screen, stem cell growth factor project, biochemical, small-molecule microarray, fluorescence 635/667 (AID 1064); conditions: higher = more signal;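 also: measures binding of the biotinylated anti-FSTL3 antibody to printed compounds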
[2] = binders from COS7 lysate, DM2A8 probe, primary screen, torsin A project, cell lysate, small-molecule microarray, fluorescence 635/667 (AID 1065); conditions: higher = more signal, COS7 lysate expressing mutant human TOR1A
[3] = binders of probe aFGF2 on microarray, primary screen, stem cell growth factor project, biochemical, small-molecule microarray, fluorescence 635/667 (AID 1067); conditions: higher = more signal;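 also: measures binding of biotinylated aFGF2 protein to printed compounds on slides; z-score merges feature fluorescence and signal-to-noise across triplicate slides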
[4] = binders of probe aFGF10 on microarray, primary screen, stem cell growth factor project, biochemical, small-molecule microarray, fluorescence 635/667 (AID 1071); conditions: higher = more signal;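 also: score merges 667 nm spot intensity and signal to noise from triplicate slides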
[5] = biological target: Neurogenic locus notch homolog protein 2 (Homo sapiens) (UniProt Q04721); experiment: Notch2 binders on small-molecule microarrays, primary screen, biochemical, small-molecule microarray, 635 nm fluorescence, stem cell growth factors (AID 1073); conditions: Notch2 binding, higher = more signal
Chain of Neurogenic locus notch homolog protein 2 (Homo sapiens) (Q04721 whole entry, looked up, canonical isoform): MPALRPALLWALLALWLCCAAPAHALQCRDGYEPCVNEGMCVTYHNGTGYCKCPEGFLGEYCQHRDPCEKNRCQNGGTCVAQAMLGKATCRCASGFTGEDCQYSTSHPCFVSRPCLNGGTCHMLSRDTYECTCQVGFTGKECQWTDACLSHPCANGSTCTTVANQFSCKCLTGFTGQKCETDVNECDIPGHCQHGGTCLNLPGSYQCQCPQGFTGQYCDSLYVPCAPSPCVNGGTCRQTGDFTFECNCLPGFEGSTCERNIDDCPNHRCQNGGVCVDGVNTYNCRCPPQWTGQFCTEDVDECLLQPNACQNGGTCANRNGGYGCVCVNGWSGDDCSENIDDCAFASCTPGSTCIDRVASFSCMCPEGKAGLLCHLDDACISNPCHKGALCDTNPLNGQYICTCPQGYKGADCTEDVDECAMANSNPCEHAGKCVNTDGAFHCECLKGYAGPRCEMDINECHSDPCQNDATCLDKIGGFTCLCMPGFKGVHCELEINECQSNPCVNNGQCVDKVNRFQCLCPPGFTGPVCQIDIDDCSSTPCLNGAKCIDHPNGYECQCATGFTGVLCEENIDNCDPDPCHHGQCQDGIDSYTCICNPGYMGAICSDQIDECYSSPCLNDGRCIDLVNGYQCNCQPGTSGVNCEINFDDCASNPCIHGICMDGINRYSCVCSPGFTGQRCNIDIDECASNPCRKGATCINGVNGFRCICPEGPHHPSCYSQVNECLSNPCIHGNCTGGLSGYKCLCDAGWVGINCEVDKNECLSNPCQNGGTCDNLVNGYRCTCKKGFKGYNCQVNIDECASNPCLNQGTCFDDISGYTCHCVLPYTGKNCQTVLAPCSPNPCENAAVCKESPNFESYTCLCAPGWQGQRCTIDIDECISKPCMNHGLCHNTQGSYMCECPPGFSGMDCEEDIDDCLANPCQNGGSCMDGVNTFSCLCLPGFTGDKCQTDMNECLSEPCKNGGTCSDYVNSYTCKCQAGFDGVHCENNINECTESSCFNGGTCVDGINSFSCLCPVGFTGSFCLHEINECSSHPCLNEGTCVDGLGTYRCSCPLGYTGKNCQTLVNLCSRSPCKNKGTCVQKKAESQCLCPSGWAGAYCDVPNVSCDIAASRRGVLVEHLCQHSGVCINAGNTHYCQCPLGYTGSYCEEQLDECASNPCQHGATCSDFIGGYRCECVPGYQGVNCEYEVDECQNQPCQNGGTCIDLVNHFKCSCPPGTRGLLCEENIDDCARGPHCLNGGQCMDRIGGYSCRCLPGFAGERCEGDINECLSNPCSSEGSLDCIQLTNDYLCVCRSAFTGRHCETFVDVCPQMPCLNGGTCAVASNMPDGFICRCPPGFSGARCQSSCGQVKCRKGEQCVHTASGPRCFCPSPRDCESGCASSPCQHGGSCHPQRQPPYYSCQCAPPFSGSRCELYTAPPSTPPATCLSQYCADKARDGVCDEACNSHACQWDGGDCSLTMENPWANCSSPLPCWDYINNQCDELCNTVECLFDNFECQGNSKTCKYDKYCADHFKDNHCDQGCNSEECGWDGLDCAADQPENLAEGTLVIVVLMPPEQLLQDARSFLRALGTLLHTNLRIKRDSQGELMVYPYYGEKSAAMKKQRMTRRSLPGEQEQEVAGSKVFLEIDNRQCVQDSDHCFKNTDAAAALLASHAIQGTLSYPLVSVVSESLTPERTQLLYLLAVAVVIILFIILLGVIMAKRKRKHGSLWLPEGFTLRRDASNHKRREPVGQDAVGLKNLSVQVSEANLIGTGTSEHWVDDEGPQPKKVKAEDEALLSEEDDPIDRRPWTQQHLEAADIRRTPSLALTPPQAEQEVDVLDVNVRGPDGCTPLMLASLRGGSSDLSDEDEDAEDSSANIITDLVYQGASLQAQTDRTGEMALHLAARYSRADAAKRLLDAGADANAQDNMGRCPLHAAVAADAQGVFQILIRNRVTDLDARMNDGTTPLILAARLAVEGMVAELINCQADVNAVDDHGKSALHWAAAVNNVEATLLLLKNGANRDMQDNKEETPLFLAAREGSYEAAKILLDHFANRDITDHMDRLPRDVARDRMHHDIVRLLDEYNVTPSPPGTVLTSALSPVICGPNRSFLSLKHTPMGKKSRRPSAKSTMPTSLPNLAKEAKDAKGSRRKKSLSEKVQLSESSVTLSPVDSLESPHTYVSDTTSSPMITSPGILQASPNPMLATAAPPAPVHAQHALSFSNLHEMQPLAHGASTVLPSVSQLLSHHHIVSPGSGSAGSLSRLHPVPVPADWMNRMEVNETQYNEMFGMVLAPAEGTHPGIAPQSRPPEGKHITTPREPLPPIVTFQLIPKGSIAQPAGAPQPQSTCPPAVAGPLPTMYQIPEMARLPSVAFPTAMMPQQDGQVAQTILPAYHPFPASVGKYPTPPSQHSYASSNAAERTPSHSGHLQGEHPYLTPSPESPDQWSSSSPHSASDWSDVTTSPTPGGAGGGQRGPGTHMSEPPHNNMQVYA

[6] = biological target: Pro-neuregulin-1, membrane-bound isoform (Homo sapiens) (UniProt Q02297); experiment: NRG1 binders on small-molecule microarrays, primary screen, psychiatric disease protein project, biochemical, small-molecule microarray, fluorescence 635/667 (AID 1075); conditions: NRG1 binding, 635 nm fluorescence, higher = more signal;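 also: score combines 667 nm spot fluorescence with signal to noise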
Chain of Pro-neuregulin-1, membrane-bound isoform (Homo sapiens) (Q02297 whole entry, looked up, the tested form may be a part, canonical isoform): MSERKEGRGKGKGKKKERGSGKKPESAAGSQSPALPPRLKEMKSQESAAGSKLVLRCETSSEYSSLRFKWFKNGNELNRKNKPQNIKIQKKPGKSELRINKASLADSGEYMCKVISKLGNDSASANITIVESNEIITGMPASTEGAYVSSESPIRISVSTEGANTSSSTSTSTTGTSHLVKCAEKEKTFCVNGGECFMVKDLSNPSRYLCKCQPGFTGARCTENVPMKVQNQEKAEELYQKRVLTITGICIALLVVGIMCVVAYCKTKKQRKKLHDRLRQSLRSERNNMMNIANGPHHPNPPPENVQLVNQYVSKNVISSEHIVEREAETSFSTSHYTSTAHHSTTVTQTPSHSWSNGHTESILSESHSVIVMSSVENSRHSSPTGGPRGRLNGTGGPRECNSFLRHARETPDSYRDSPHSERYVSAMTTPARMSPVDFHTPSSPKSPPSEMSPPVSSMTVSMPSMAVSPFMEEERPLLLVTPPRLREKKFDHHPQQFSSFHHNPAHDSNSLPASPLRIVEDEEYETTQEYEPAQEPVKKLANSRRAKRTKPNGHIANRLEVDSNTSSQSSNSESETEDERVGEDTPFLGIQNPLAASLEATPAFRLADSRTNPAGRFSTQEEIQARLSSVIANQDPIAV

[7] = system: Neuregulin-1 EGF-like domain; experiment: binders of neuregulin-1 EGF-like domain, primary screen, biochemical, small-molecule microarray, 635 nm fluorescence (AID 1081); conditions: small-molecule microarray binding, higher = more signal;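 also: binding of the protein to compounds printed on small-molecule microarray slides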
[8] = FRG1 promoter luciferase signal modulators, primary screen, FRG1 inhibition for FSHD, cell-based, C2C12 myotubes, firefly/Renilla luciferase, luminescence (AID 1084); conditions: higher = more signal, called active from +8 up or from −8 down
[9] = binders of probe aFST on microarray, primary screen, stem cell growth factor project, biochemical, small-molecule microarray, fluorescence 635/667 (AID 1086); conditions: higher = more signal;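 also: score merges 667 nm fluorescence with signal-to-noise of each printed compound spot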
[10] = binders of probe aHhip on microarray, primary screen, stem cell growth factor project, biochemical, small-molecule microarray, fluorescence 635/667 (AID 1087); conditions: higher = more signal;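 also: score merges spot fluorescence at 667nm with spot signal to noise ratio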

SMILES | composite z-score [1] | composite z-score [2] | composite z-score [3] | composite z-score [4] | composite z-score [5] | composite z-score [6] | composite z-score [7] | z-score [8] | composite z-score [9] | composite z-score [10]
C=CCN(CCCC)C(=O)C1N(c2ccc(CCO)cc2)C(=O)C2C(C(=O)O)C3C=CC21O3 (stereo not given) | 0.508 and 1.27 | -1.1 and -1.66 | -0.156 and -0.061 | -0.883 and 0.807 | -1.32 and -0.91 | -1.32 and -0.402 | -0.493 and 0.201 | -0.267 (inactive) and 1.68 (inactive) | -0.951 and -1.03 | -0.48 and -0.137
CCN1C(=O)[C@H]2[C@H]3[C@H](O)[C@H](O)CC(=NNC(=O)OCc4ccc(OC)cc4)[C@H]3CC[C@H]2C1=O | 2.2 | 0.349 | -0.0775 | 0.284 | -0.0863 | -0.116 | -0.222 | -0.0988 (inactive) | 1.03 | -0.0482
C=C[C@@H](C)[C@@H](O)c1ccc(O)c2ccccc12 | 0.306 and 0.254 | -0.54 and -0.797 | -0.105 and -0.154 | -0.262 and -0.0511 | -1.51 and -1.17 | -0.775 and -0.178 | -0.377 and 0.98 | 1.07 (inactive) and 0.849 (inactive) | -0.774 and -0.854 | -0.287 and -0.184
CCCNC(=O)OC[C@H]1O[C@H](CCON=C(C)CCN2CCc3nc(-c4ccccc4)c(-c4ccccc4)cc3C2)C=C[C@@H]1Oc1ccc(OC)cc1 | -0.369 | 0.0379 | -0.116 | 0.118 | -0.247 | 0.48 | 0.524 | 0.198 (inactive) | 0.142 | -0.0994
Cc1ccc(S(=O)(=O)N[C@H]2COC(=O)[C@@H](C)COC(=O)[C@H](C)NC(=O)CC=C[C@H]2C)cc1 | -0.574 | 1.03 | -0.116 | 0.604 | 0.192 | -0.476 | -0.132 | 0.691 (inactive) | -0.154 | -0.0618
C=CCN(C(=O)C1N(c2c(Cl)cccc2CO)C(=O)C2C(C(=O)O)C3C=CC21O3)c1ccc(OC)cc1 (stereo not given) | 0.778 and 0.859 | -1.57 and -1.33 | -0.119 and -0.252 | -0.653 and -1.76 | -1.09 and -1.92 | -0.515 and -0.497 | 0.507 and -0.579 | 1.48 (inactive) and -1.39 (inactive) | -0.826 and -0.934 | -0.283 and -0.517
C=CCN(CCCCC)C(=O)C1N(CCOCCO)C(=O)C2C(C(=O)O)C3C=CC21O3 (stereo not given) | 0.555 and 0.963 | -0.771 and -0.902 | -0.191 and -0.283 | -1.87 | -0.459 and -2.05 | 0.17 and -0.496 | 0.891 and 1.05 | 0.306 (inactive) and 0.0282 (inactive) | -0.211 and -0.726 | -0.171 and -0.182
CCCCN1CC=CC23O[C@@H]4C=CCCOC(=O)C4[C@H]2C(=O)N(C(C)CO)[C@@H]3C1=O (stereo not given in full) | 0.385 and 0.252 | -0.371 and 0.204 | -0.0753 and -0.135 | -0.228 and 0.292 | -0.921 and -0.936 | 1.1 and 0.324 | 0.839 and 1.04 | 0.489 (inactive) and -0.469 (inactive) | -0.337 and 0.104 | -0.137 and 0.251
C=C[C@@H](OC)[C@H](O)c1ccc(OC)c(O)c1 | -0.407 and 0.724 | 0.415 and -0.675 | 0.177 and -0.175 | 0.0573 and -1.49 | 0.113 and -0.602 | -0.44 and -0.559 | 0.225 and -0.758 | 0.0163 (inactive) and -0.152 (inactive) | -0.209 and -0.844 | -0.0994 and -0.296
C[N+](C)(C)CCCCCCNC(=O)[C@H]1C[C@H]2C(=O)N[C@@H](CCCC[N+](C)(C)C)C(=O)N2[C@H]1c1ccc(O)cc1 | 0.267 and 0.341 | 0.137 and 0.115 | -0.106 and -0.158 | 0.105 and 0.129 | -0.2 and -0.619 | -0.0293 and -0.0659 | 1.07 and 1.41 | 0.996 (inactive) and -0.0859 (inactive) | -0.15 and -0.508 | -0.0994 and 0.2
COC(=O)C1=C(C)N(Cc2ccccc2)[C@]23O[C@](C(=O)OC)(C(=O)N2[C@@H]1c1ccccc1)[C@@H](C(=O)OC)[C@H]3C(=O)OC | 0.202 and -0.441 | -0.295 and -0.1 | -0.112 and -0.0712 | -0.204 and 0.255 | -0.481 and 0.25 | 0.943 and -0.386 | 0.393 and 0.208 | -0.125 (inactive) and -0.101 (inactive) | -0.243 and -0.0583 | -0.137 and -0.189
C=CCN(C(=O)C(c1cccs1)N(C(=O)/C=C\C(=O)O)C(C)(C)CO)c1ccc(OC)cc1 (stereo not given) | 0.865 and 0.636 | -0.709 and 0.408 | -0.204 and -0.158 | -1.37 and -0.882 | -0.907 and -1.48 | 1.46 and 1.42 | 1.36 and 0.431 | -0.447 (inactive) and 1.44 (inactive) | -0.337 and -0.451 | -0.482 and -0.0645
C[C@@H](c1ccccc1)N1C(=O)[C@H]2[C@H]3[C@H](O)[C@H](O)CC(=O)[C@@H]3CC[C@H]2C1=O | -0.289 | 0.118 | -0.0193 | 0.534 | 0.694 | -0.0676 | 0.603 | -1.06 (inactive) | 0.435 | -0.0672
CC(C)N1CC=CC23O[C@@H]4C=CCCOC(=O)C4[C@H]2C(=O)N(C(C)CO)[C@@H]3C1=O (stereo not given in full) | 0.886 and 0.781 | 0.543 and -0.0534 | -0.158 and -0.116 | -1.39 and -0.751 | -0.0092 and -0.882 | 2.21 and -0.35 | 0.958 and 0.694 | -0.746 (inactive) and 0.0086 (inactive) | -0.828 and -0.509 | -0.178 and 0.0176
C=CCN(Cc1ccccc1)C(=O)C1N(CCCCCCO)C(=O)C2C(C(=O)O)C3C=CC21O3 (stereo not given) | 1.09 and 1.2 | -1.16 and -1.37 | -0.236 and -0.323 | -1.2 and -1.78 | -1.18 and -1.23 | 0.614 and 0.705 | 1.41 and 1.4 | 0.639 (inactive) and -0.331 (inactive) | -0.841 and -0.708 | -0.5 and -0.204
CC(C)OC(=O)C=C1C[C@@H](c2ccccc2)O[C@@H](c2ccccc2)O1 | -0.682 and -0.0971 | 0.935 and 1.2 | -0.0695 and 0.0305 | 1.04 and 1.05 | 1.45 and 1.59 | 0.482 and 1.23 | 1.1 and 1.18 | -0.778 (inactive) and -0.828 (inactive) | 0.904 and 0.743 | 0.194 and 0.126
CC(C)C(=O)N[C@@H]1CCCN1C(=O)C=Cc1ccccc1 | -0.46 | 0.323 | -0.0781 | 0.405 | 0.99 | 0.208 | 1.07 | -0.416 (inactive) | 0.125 | -0.0994
COC(=O)C1=C(C)N(Cc2ccccc2)[C@]23O[C@](C(=O)OC)(C(=O)N2[C@@H]1c1ccccc1)[C@H]1C(=O)N(c2ccccc2)C(=O)[C@H]13 | -0.387 and -0.343 | 0.446 and 0.277 | -0.0747 and 0.41 | -0.116 and 0.883 | 1.18 and 0.445 | 0.288 and 0.212 | 1.07 and 1.09 | -0.507 (inactive) and -0.154 (inactive) | 0.0931 and 0.64 | 0.192 and -0.0672
CC(CO)N1C(=O)[C@@H]2C3C(=O)OCCC=C[C@H]3OC23C=CCN(C(C)(C)C)C(=O)[C@@H]13 (stereo not given in full) | 0.589 and 0.169 | -0.848 and -0.0168 | -0.158 and -0.0296 | -0.884 and 0.546 | -1.01 and 0.13 | -0.551 and 0.91 | 0.369 and 1.41 | 0.714 (inactive) and 0.355 (inactive) | -0.547 and -0.0366 | -0.134 and 0.0749
